The structures appear in SMILES notation. Where “and” joins values, the source holds several entries; their conditions need not be identical. Equal values may be shown once. Records with an inconclusive call do not appear. Some structures have more than one record in an assay (separate samples or runs), and their calls can disagree. Calls of active or inactive are those of the source. How the source made its calls, unless noted: active means hit-call score of the fitted dose curve at least 0.9, where 1 is the maximum; inconclusive means response in the unintended direction; inactive means score below 0.9.

This note sets out measurements from PubChem BioAssay (EPA / NIEHS).

A short description of test [1]: ATG_TAL_CIS: Attagene CIS-FACTORIAL HepG2 Assay for human TAL Basal Promoter (AID 2282966; active means hit-call score of the fitted dose curve at least 0.9, where 1 is the maximum; inactive means score below 0.9;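 further: background control endpoint measuring basal TAL promoter reporter mRNA not a specific factor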). The conditions noted are these: HepG2 Attagene cis-factorial TAL promoter reporter; actives raise or lower the signal. In short, it runs like this: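 Human hepatoma HepG2 cells, transfected with promoter-regulated reporter units, were treated 24 h. Reporter transcript levels, measured through RT-PCR and capillary electrophoresis, were fitted for gain or loss relative to DMSO.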

The nature of test [2]: ATG_TGFb_CIS: Attagene CIS-FACTORIAL HepG2 Assay for human Transforming Growth Factor (TGF) (AID 2282967; active means hit-call score of the fitted dose curve at least 0.9, where 1 is the maximum; inactive means score below 0.9). To be noted: HepG2 Attagene CIS TGFb reporter, mRNA transcription; actives raise or lower the signal. In short, it runs like this:
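Endogenous TGFB1-linked transcription factor activity read as reporter mRNA via RT-PCR and capillary electrophoresis, 24 h after dosing transiently transfected HepG2 cells. Gain or loss of signal fitted relative to DMSO.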

A short description of test [3]: ATG_VDRE_CIS: Attagene CIS-FACTORIAL HepG2 Assay for human Vitamin D Receptor Element (VDRE) (AID 2282968; active means hit-call score of the fitted dose curve at least 0.9, where 1 is the maximum; inactive means score below 0.9). The conditions noted are these: HepG2 VDRE cis-reporter transcription, actives raise or lower the signal. The method in brief: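 Steps: transfect HepG2 with multiple reporter transcription units; dose chemicals 24 h; isolate RNA; RT-PCR; label with 6-FAM primer extension; HpaI digest; capillary electrophoresis. Curves fitted both directions against DMSO.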

For test [4], the target named is Nuclear receptor subfamily 1 group I member 3 (Homo sapiens) (UniProt Q14994). Briefly: ATG_CAR_TRANS: Attagene TRANS-FACTORIAL HepG2 Assay for human Constitutive Androstane Receptor (CAR) (AID 2282969).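 Further: activators raise reporter mRNA above DMSO so AC50 marks induction.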 To be noted: HepG2 Attagene TRANS-FACTORIAL CAR reporter. In short, it runs like this: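 Steps: transient transfection of HepG2 with multiple GAL4-UAS reporter units; 24 h compound incubation; RNA isolation, RT-PCR, 6-FAM primer extension, HpaI digest; capillary electrophoresis. Gain-of-signal relative to DMSO negative control.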

Test [5] has as its target Estrogen receptor (Homo sapiens) (UniProt P03372). Briefly: ATG_ERa_TRANS: Attagene TRANS-FACTORIAL HepG2 Assay for human Estrogen Receptor alpha (ERa) (AID 2282970). To be noted: HepG2 Attagene TRANS ERa GAL4 reporter, mRNA. In short, it runs like this: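 Signal derives from fluorescence of labelled reporter PCR fragments separated by capillary electrophoresis. HepG2 cells transiently carrying multiple GAL4-UAS reporter units were treated 24 hours, and induction above DMSO baseline was fitted as activity.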

Test [6] addresses X-box-binding protein 1 (Homo sapiens) (UniProt P17861). Briefly: ATG_Xbp1_CIS: Attagene CIS-FACTORIAL HepG2 Assay for human X-box Binding Protein 1 (XBP1) (AID 2282972; active means hit-call score of the fitted dose curve at least 0.9, where 1 is the maximum; inactive means score below 0.9). The conditions noted are these: HepG2 XBP1 cis-element reporter, Attagene multiplex; actives raise or lower the signal. In short, it runs like this:
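Reporter transcripts were quantified by RT-PCR with fluorescent primer extension and capillary electrophoresis after 24 h chemical exposure. Cells: transiently transfected HepG2 carrying cis-regulated reporter constructs; data fitted bidirectionally relative to DMSO.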

For test [7], the target named is Glucocorticoid receptor (Homo sapiens) (UniProt P04150). In words: ATG_GR_TRANS: Attagene TRANS-FACTORIAL HepG2 Assay for human Glucocorticoid Receptor (GR) (AID 2282978).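 Further: activators score as hits since higher reporter transcript over DMSO is fitted.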 The conditions noted are these: HepG2 Attagene TRANS GR reporter, mRNA transcription. In short, it runs like this:
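Exogenous NR-GAL4 fusion activity was assessed through induced GAL4-UAS reporter transcripts in transfected human HepG2 cells, quantified after 24 h by RT-PCR and fluorescent capillary electrophoresis with DMSO as baseline.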

In test [8] the target is Bile acid receptor (Homo sapiens) (UniProt Q96RI1). Briefly: ATG_FXR_TRANS: Attagene TRANS-FACTORIAL HepG2 Assay for Farnesoid X Receptor (FXR) (AID 2282979).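 Further: hits raise reporter mRNA above DMSO so AC50 marks FXR activation.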 To be noted: HepG2 Attagene TRANS FXR-GAL4 reporter transcription. The method in brief: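 After 24 h chemical treatment of transfected HepG2 cells, GAL4-UAS reporter transcripts driven by an exogenous FXR-GAL4 fusion were measured by RT-PCR and capillary electrophoresis. Increases over DMSO were fitted.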

In test [9] the target is Oxysterols receptor LXR-alpha (Homo sapiens) (UniProt Q13133). In words: ATG_LXRa_TRANS: Attagene TRANS-FACTORIAL HepG2 Assay for human Liver X Receptor alpha (LXRa) (AID 2282980). The conditions noted are these: HepG2 Attagene TRANS reporter, LXRa transactivation. The method in brief:
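In this multiplexed TRANS system, compounds act on HepG2 cells carrying GAL4-UAS reporter units and a receptor-GAL4 fusion for 24 h. Induced reporter RNA is amplified, fluorescently labelled and sized by capillary electrophoresis, with DMSO as baseline.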

Test [10] addresses Oxysterols receptor LXR-beta (Homo sapiens) (UniProt P55055). In words: ATG_LXRb_TRANS: Attagene TRANS-FACTORIAL HepG2 Assay for human Liver X Receptor beta (LXRb) (AID 2282981). To be noted: HepG2 Attagene TRANS GAL4-LXRb reporter, mRNA. The method in brief:
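Measures induction of a Gal4-driven reporter transcript in HepG2 cells expressing an exogenous LXRb-Gal4 fusion. Cells are exposed to compound for 24 h before RNA isolation and RT-PCR with capillary electrophoresis detection.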

Test [11] can be described thus: ATG_M_06_TRANS: Attagene TRANS-FACTORIAL HepG2 Assay for M06 Transcription Factor (Internal Marker) (AID 2282983). To be noted: HepG2 Attagene TRANS M06 internal marker reporter. The method in brief: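 Multi-reporter-transfected HepG2, 24 h treatment; reporter transcripts quantified via RT-PCR, primer-extension labelling and CE. DMSO-normalized gain-of-signal fit.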

A short description of test [12]: ATG_M_32_TRANS: Attagene TRANS-FACTORIAL HepG2 Assay for M32 Transcription Factor (Internal Marker) (AID 2282984). The conditions noted are these: HepG2 Attagene TRANS M32 internal marker reporter. In short, it runs like this:
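After 24 h dosing of transfected HepG2 cells, total RNA was reverse-transcribed, reporter sequences PCR-amplified, 6-FAM labelled by primer extension and HpaI-digested before capillary electrophoresis. Signal increase over DMSO was fitted.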

Test [13] has as its target Transcriptional activator Myb (Homo sapiens) (UniProt P10242). In words: ATG_Myb_CIS: Attagene CIS-FACTORIAL HepG2 Assay for human Myeloblastosis (Myb) Proto-Oncogene Transcription Factor (AID 2282986; active means hit-call score of the fitted dose curve at least 0.9, where 1 is the maximum; inactive means score below 0.9). To be noted: HepG2 Attagene CIS-FACTORIAL Myb reporter transcription; actives raise or lower the signal. The method in brief: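 In this HepG2 transient-transfection format, cis-regulated reporter mRNA is quantified 24 h post-dosing by RT-PCR with capillary electrophoresis, fitted bidirectionally to DMSO baseline.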

Test [14] concerns the target Steroid hormone receptor ERR1 (Homo sapiens) (UniProt P11474). Briefly: ATG_ERRa_TRANS: Attagene TRANS-FACTORIAL HepG2 Assay for human Estrogen-Related Receptor alpha (ERRa) (AID 2282971). The conditions noted are these: HepG2 Attagene TRANS reporter, ERRa transactivation. In short, it runs like this: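 Signal gain relative to DMSO for an ERRa-Gal4 chimeric receptor, read as reporter mRNA by RT-PCR/capillary electrophoresis. Human HepG2 liver cells, transient multiplex reporter transfection, 24 h chemical exposure.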

The nature of test [15]: ATG_M_19_TRANS: Attagene TRANS-FACTORIAL HepG2 Assay for M19 Transcription Factor (Internal Marker) (AID 2282974). The conditions noted are these: HepG2 Attagene TRANS-FACTORIAL M19 internal marker reporter. In short, it runs like this:
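Using RT-PCR and capillary electrophoresis, reporter mRNA from transiently transfected human HepG2 cells was quantified following 24 h exposure; activity was fitted in the positive direction against DMSO.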

Test [16] concerns the target Hepatocyte nuclear factor 4-alpha (Homo sapiens) (UniProt P41235). Briefly: ATG_HNF4a_TRANS: Attagene TRANS-FACTORIAL HepG2 Assay for human Hepatocyte Nuclear Factor 4 alpha (HNF4a) (AID 2282982). The conditions noted are these: HepG2 HNF4a transactivation reporter, mRNA readout. In short, it runs like this:
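In this trans-factorial format, a chimeric HNF4a-GAL4 fusion drives a GAL4-UAS reporter in transfected HepG2 liver cells. After 24 h treatment, reporter mRNA induction is measured by RT-PCR with capillary electrophoresis, relative to DMSO.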

Test [17] concerns the target Estrogen-related receptor gamma (Homo sapiens) (UniProt P62508). In words: ATG_ERRg_TRANS: Attagene TRANS-FACTORIAL HepG2 Assay for human Estrogen-Related Receptor gamma (ERRg) (AID 2282977).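 Further: hits increase reporter signal over DMSO so potencies reflect activators.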 The conditions noted are these: HepG2 Attagene TRANS reporter, ERRg transactivation. The method in brief:
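Exogenous NR-Gal4 chimera activity measured as reporter transcript induction after 24 h in transiently transfected HepG2 cells. RNA reverse-transcribed, PCR-amplified, 6-FAM-labelled and resolved by capillary electrophoresis; increase over DMSO baseline.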

Test [18] addresses Nuclear receptor subfamily 4 group A member 2 (Homo sapiens) (UniProt P43354). Briefly: ATG_NURR1_TRANS: Attagene TRANS-FACTORIAL HepG2 Assay for human Nuclear Receptor Related Protein 1 (NURR1) (AID 2282985). To be noted: HepG2 Attagene TRANS reporter, mRNA readout. The method in brief: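 Chimeric NR-Gal4 fusion activity measured in HepG2 after 24 h treatment. Reporter transcripts detected by RT-PCR and capillary electrophoresis fluorescence; positive-direction curve fitting against DMSO.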

Test [19] can be described thus: ATG_GAL4_TRANS: Attagene TRANS-FACTORIAL HepG2 Assay for GAL4 (Internal Marker) (AID 2282976). The conditions noted are these: HepG2 Attagene TRANS GAL4 internal marker reporter. The method in brief: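 Liver HepG2 line bearing multiplexed GAL4-UAS reporter constructs; 24 h chemical treatment. Transcripts were quantified as fluorescent fragments on capillary electrophoresis after RT-PCR and HpaI cut, with activity fitted upward from DMSO.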

Chain of X-box-binding protein 1 (Homo sapiens) (P17861 whole entry, looked up): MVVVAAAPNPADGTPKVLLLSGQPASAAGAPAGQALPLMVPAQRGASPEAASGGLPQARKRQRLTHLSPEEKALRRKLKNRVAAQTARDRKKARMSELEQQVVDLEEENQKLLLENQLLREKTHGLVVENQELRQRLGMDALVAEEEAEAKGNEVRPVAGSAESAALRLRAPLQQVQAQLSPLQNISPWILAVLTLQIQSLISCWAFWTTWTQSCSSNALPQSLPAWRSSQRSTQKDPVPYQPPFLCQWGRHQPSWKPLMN
Chain of Transcriptional activator Myb (Homo sapiens) (P10242 whole entry, looked up): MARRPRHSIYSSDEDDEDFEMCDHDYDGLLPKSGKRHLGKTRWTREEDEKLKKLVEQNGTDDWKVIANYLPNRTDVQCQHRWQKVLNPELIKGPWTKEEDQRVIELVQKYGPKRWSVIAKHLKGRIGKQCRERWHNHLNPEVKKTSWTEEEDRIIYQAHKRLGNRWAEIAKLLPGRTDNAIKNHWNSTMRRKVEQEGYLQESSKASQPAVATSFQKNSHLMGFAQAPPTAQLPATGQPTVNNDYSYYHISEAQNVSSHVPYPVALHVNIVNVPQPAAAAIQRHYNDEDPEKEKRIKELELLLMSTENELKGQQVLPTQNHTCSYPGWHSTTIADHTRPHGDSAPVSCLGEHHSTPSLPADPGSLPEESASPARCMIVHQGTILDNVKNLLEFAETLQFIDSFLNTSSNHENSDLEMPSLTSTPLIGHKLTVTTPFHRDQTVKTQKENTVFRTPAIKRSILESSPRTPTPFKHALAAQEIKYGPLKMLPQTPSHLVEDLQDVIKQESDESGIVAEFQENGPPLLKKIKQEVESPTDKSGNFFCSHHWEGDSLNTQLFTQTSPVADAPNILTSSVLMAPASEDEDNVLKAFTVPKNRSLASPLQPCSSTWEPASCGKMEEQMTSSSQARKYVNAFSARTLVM
Chain of Oxysterols receptor LXR-alpha (Homo sapiens) (Q13133 whole entry, looked up, the tested form may be a part): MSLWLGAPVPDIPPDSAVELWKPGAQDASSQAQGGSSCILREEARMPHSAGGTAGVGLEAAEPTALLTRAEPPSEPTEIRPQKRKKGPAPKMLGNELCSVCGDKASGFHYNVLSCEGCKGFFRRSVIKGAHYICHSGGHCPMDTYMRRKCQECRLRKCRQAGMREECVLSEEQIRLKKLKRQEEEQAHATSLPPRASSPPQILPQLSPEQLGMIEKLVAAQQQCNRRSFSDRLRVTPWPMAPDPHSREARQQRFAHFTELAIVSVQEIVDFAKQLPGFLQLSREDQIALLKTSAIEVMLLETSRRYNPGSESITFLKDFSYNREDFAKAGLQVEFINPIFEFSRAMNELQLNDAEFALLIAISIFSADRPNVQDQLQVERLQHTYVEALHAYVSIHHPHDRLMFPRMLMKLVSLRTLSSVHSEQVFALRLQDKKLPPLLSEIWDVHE
Chain of Estrogen-related receptor gamma (Homo sapiens) (P62508 whole entry, looked up, the tested form may be a part): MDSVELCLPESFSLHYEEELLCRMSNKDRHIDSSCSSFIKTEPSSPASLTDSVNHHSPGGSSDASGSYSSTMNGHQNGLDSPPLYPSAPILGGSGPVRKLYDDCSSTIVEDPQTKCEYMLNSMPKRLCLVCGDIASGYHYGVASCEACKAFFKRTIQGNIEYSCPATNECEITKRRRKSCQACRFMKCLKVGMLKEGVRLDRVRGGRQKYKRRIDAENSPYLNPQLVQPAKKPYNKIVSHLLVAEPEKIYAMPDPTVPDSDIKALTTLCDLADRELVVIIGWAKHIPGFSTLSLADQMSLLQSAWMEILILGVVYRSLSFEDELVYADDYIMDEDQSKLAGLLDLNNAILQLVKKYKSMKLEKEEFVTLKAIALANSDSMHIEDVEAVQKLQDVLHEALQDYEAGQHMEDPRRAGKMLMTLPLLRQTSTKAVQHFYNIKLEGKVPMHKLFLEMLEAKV
Chain of Glucocorticoid receptor (Homo sapiens) (P04150 whole entry, looked up, the tested form may be a part): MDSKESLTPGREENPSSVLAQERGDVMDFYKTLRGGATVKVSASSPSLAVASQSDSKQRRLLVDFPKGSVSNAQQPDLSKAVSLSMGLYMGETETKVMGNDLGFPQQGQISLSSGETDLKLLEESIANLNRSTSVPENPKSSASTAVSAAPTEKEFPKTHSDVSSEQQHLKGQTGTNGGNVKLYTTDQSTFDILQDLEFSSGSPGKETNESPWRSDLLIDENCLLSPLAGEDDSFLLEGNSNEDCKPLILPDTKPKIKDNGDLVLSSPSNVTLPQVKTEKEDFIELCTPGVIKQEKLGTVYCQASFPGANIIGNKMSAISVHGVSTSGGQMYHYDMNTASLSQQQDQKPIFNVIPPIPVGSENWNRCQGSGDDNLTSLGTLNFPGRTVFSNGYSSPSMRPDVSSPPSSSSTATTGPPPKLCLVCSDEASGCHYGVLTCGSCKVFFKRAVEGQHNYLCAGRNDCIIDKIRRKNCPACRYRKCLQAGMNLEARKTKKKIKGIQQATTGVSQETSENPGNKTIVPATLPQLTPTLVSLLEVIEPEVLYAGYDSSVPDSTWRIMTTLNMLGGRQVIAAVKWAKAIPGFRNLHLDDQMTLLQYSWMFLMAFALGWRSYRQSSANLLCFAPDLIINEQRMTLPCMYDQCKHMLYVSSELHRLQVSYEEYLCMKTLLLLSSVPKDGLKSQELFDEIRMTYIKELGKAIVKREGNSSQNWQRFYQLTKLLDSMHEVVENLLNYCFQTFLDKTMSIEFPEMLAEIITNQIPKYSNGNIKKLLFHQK
Chain of Estrogen receptor (Homo sapiens) (P03372 whole entry, looked up, the tested form may be a part): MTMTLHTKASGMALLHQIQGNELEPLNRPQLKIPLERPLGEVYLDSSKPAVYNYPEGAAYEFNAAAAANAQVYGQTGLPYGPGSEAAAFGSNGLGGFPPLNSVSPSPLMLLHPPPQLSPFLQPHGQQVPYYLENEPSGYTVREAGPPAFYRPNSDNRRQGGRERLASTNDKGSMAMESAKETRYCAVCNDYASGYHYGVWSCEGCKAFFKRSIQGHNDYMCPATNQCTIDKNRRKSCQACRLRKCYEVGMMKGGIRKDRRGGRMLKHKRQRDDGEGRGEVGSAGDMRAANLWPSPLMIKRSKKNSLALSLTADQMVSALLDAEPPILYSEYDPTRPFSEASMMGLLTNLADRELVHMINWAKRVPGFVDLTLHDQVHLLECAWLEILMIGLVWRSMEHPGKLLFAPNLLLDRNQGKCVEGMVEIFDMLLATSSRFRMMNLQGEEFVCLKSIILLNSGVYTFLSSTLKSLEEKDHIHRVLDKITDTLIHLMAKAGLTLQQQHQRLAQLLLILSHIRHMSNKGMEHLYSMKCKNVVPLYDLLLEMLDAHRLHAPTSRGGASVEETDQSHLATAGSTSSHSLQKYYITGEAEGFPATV
Chain of Nuclear receptor subfamily 1 group I member 3 (Homo sapiens) (Q14994 whole entry, looked up, the tested form may be a part): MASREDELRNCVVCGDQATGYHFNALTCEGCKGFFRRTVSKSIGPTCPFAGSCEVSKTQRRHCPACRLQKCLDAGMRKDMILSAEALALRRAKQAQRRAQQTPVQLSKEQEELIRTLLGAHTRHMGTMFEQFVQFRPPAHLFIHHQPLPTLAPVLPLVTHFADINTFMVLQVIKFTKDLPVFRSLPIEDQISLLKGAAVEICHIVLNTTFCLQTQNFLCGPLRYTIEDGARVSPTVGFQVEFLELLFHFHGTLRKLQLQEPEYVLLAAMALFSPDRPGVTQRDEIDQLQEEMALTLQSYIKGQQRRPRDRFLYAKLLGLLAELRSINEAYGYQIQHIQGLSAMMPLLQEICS
Chain of Oxysterols receptor LXR-beta (Homo sapiens) (P55055 whole entry, looked up, the tested form may be a part): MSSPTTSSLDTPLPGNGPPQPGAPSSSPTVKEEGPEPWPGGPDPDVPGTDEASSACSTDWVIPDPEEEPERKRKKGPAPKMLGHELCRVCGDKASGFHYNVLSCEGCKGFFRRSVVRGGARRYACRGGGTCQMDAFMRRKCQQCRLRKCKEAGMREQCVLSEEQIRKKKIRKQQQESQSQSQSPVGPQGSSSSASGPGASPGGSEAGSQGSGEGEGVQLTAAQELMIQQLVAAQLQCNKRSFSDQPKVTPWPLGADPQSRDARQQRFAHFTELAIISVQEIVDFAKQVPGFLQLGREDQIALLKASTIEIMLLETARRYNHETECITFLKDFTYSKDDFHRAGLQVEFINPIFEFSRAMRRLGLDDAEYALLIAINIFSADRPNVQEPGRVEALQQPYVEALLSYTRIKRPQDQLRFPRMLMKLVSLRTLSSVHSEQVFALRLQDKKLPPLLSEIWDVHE
Chain of Steroid hormone receptor ERR1 (Homo sapiens) (P11474 whole entry, looked up, the tested form may be a part): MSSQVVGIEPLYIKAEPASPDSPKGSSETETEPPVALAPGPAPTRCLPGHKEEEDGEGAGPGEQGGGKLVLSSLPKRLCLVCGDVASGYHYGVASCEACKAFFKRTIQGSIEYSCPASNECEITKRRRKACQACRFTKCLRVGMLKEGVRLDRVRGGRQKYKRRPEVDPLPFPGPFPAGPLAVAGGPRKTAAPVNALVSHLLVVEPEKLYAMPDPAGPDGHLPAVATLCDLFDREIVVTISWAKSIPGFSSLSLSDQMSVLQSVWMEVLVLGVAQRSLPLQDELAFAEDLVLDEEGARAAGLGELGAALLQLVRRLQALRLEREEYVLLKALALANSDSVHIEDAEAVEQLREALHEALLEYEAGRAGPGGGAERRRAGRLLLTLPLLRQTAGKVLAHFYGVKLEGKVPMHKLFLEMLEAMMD
Chain of Bile acid receptor (Homo sapiens) (Q96RI1 whole entry, looked up, the tested form may be a part): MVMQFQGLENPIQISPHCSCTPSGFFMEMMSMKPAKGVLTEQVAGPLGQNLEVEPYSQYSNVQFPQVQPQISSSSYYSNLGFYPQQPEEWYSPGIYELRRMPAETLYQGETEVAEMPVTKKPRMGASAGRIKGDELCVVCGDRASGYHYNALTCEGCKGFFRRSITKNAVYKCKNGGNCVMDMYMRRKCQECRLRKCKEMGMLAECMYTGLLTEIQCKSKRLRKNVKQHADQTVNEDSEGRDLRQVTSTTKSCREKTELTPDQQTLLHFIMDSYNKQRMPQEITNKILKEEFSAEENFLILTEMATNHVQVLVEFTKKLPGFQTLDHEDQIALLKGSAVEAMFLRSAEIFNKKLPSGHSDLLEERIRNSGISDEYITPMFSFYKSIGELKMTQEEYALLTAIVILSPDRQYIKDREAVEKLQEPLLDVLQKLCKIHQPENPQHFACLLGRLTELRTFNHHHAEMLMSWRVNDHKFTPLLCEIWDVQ

Take `ClC1=C(Cl)[C@]2(Cl)[C@@H]3[C@@H](Cl)[C@@H](Cl)C[C@@H]3[C@@]1(Cl)C2(Cl)Cl`: the compound was classed as inactive in test [1], in test [2], in test [3], in [4], in [5] and in [6]. The result in [7], in test [8], in test [9], in test [10], in [11] and in [12] was inactive. Also, the result in [13] was inactive.

As usually defined, the AC50 is the concentration at which the activity in the assay is half-maximal. `CCN1CCC2(CC1)COc1cc3c(cc12)N(C(=O)c1ccc(-c2ccc(-c4nnc(C)o4)cc2C)cc1)CC3`: the compound was classed as inactive in test [1], in test [2], in test [3], in test [4], in test [5] and in [14]. The call in [6], in test [15], in test [8], in test [9], in [12] and in test [13] was inactive. For the same compound, in test [10], the AC50 is 1.01 µM (active).

Consider `CCc1ccccc1N`, for which the compound was classed as inactive in [1], in test [2], in test [3], in [4], in [6] and in [15]. The result in test [9], in test [10], in test [16], in [12] and in [13] was inactive.

As to `O=C(Cc1ccccc1)c1ccccc1`, the call in test [1], in [2], in [3], in [4], in [6] and in [15] was inactive. For the same compound, the result in test [7], in test [8], in test [11], in test [12] and in test [13] was inactive.

With `CC(C)C1CCC(Cc2ccc(Cl)cc2)C1(O)Cn1cncn1` (centres undefined), the call in [1], in test [2], in test [4], in test [5], in test [6] and in test [15] was inactive. In addition, the call in test [17], in test [8], in test [9], in test [10], in test [11] and in test [12] was inactive. In test [13], the outcome was inactive. Further, the AC50 in test [3] is 4.62 µM (active).

As to `NC(=O)O`, the compound was called inactive in test [1], in test [2], in [3], in [4], in [5] and in test [14]. The outcome in test [6], in test [15], in test [17], in test [9], in [16] and in test [12] was inactive. The compound was called inactive in [18] and in test [13].

For `CCOP(=S)(OCC)Oc1ccc(S(C)=O)cc1` (centres undefined), the call in test [1], in test [2], in test [4], in [5], in [6] and in test [15] was inactive. For the same compound, the result in [17], in test [9] and in test [13] was inactive. Further, the AC50 in test [3] was 31.2 µM (active).

Take `C[C@]12CCC(=O)C[C@@H]1CC[C@@H]1[C@@H]2CC[C@]2(C)[C@@H](O)CC[C@@H]12`: the compound was called inactive in test [1], in test [2], in [3], in test [14], in test [6] and in [15]. Moreover, the outcome in test [9], in test [11], in test [12] and in test [13] was inactive. The AC50 was 123 µM (active) and 99.6 µM (active) in [2]; 33 µM (active) and 17.9 µM (active) and 23.4 µM (active) in [3].

For `COC(=O)Cc1ccccc1`, the outcome in test [1], in test [2], in test [3], in [4], in test [6] and in test [15] was inactive. Moreover, the call in [9], in [11], in test [12], in test [18] and in [13] was inactive.

Regarding `CNC(=O)O/N=C/C(C)(C)S(C)=O` (centres undefined), the compound was classed as inactive in test [1], in [2], in test [3], in test [4], in [5] and in test [6]. In addition, the call in [19], in test [7], in test [11] and in [13] was inactive.
